What was measured:
Test in all cases: DAPPL (digital affinity profiling via proximity ligation, sequencing); 10 mM Tris-HCl pH 7.5, 50 mM NaCl, 1 mM DTT, 4% glycerol, room temperature, 30 min; GST-TFs on glutathione beads, 16-mer random dsDNA library, 0.1% formaldehyde crosslink after washing; high values mean tight binding
Conditions in all cases: protein: recombinant; tags: N-terminal GST; dsDNA, one strand shown
[1] = target: T1, FLI1 (Homo sapiens, UniProt Q01543 1-452)
T1 sequence: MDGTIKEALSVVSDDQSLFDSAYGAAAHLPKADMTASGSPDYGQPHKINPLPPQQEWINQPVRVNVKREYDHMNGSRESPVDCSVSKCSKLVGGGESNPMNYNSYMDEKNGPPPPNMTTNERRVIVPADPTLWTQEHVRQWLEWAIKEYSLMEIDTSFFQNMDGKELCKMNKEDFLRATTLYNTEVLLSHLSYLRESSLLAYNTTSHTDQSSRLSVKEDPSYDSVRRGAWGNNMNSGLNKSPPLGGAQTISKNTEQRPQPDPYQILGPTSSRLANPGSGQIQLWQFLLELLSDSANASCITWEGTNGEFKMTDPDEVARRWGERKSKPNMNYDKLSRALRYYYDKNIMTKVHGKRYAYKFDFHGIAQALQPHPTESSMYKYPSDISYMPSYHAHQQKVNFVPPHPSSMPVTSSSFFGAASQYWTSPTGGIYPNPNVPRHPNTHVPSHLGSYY
Outline: (§1)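 GST fusions of human transcription factors were expressed in yeast and captured with glutathione beads. Once given DNA barcodes and pooled alongside a tag-only sample, they were incubated for 30 min at room temperature with 200 nmole of a random double-stranded 16-mer DNA library in Tris/NaCl/DTT/glycerol buffer, then washed, crosslinked (0.1% formaldehyde), proximity-ligated, PCR-amplified and sequenced on an Illumina NextSeq500. The binding signal of each hexamer is its read frequency for a factor divided by its frequency for the tag-only sample.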

[2] = target: T2, GABPA (Homo sapiens, UniProt Q06546 1-454)
T2 sequence: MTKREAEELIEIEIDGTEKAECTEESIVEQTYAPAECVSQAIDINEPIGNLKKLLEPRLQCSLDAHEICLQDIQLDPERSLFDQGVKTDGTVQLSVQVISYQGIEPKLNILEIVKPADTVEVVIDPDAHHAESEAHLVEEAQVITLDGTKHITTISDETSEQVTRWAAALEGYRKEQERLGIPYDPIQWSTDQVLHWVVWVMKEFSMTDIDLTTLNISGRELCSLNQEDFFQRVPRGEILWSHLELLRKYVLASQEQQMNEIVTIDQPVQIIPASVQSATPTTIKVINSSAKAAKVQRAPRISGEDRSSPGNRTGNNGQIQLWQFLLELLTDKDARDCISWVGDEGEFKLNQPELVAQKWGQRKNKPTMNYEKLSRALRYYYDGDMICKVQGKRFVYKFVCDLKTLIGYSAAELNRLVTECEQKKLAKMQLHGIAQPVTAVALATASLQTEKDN
Outline: as §1

[3] = target: T3, ERG (Homo sapiens, UniProt P11308 1-479)
T3 sequence: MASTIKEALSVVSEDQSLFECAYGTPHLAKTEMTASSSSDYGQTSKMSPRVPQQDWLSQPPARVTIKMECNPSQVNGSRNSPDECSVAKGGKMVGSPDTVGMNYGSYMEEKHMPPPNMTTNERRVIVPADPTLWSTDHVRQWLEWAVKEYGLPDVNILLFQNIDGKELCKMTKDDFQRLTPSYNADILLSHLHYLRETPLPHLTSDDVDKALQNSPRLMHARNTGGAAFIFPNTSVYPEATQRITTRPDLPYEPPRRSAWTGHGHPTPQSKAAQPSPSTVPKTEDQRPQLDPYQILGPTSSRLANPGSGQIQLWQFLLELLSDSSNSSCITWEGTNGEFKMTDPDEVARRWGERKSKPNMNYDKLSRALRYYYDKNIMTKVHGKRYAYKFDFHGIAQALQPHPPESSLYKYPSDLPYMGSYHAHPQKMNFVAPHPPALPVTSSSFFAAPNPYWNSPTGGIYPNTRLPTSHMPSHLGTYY
Outline: as §1

[4] = target: ELF1 (Homo sapiens, UniProt P32519 1-619)
Outline: as §1

[5] = target: T4, EHF (Homo sapiens, UniProt Q9NZC4 1-300)
T4 sequence: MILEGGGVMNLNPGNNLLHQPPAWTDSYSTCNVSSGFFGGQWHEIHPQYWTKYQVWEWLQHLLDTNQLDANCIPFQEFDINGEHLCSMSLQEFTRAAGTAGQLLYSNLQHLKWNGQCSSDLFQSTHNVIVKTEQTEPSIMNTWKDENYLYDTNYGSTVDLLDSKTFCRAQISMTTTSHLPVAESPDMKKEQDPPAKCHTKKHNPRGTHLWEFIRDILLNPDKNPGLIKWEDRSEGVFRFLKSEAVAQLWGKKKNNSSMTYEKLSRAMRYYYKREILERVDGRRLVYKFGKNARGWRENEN
Outline: as §1

[6] = target: SPI1 (Homo sapiens, UniProt P17947 1-270)
Outline: as §1

[7] = target: SPIB (Homo sapiens, UniProt Q01892 1-262)
Outline: as §1

[8] = target: T5, ELK3 (Homo sapiens, UniProt P41970 1-407)
T5 sequence: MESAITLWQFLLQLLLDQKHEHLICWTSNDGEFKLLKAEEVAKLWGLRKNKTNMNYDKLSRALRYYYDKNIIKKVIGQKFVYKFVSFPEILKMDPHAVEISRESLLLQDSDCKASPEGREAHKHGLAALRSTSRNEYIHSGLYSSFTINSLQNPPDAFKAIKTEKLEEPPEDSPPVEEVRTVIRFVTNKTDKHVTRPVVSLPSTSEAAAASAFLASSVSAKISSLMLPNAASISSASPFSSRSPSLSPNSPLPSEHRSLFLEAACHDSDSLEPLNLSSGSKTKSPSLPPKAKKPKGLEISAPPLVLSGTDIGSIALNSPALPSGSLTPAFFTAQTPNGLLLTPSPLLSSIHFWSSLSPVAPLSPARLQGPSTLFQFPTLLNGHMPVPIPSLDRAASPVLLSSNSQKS
Outline: as §1

[9] = target: T6, FEV (Homo sapiens, UniProt Q99581 1-238)
T6 sequence: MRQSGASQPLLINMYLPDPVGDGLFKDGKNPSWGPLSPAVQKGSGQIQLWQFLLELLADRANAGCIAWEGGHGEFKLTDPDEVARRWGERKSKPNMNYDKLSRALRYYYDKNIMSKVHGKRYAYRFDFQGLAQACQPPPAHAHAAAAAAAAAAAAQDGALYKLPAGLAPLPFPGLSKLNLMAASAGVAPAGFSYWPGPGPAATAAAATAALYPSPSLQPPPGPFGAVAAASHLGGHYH
Outline: as §1

[10] = target: ETV5 (Homo sapiens, UniProt P41161 1-510)
Outline: as §1

[11] = target: T7, SPIC (Homo sapiens, UniProt Q8N5J4 1-248)
T7 sequence: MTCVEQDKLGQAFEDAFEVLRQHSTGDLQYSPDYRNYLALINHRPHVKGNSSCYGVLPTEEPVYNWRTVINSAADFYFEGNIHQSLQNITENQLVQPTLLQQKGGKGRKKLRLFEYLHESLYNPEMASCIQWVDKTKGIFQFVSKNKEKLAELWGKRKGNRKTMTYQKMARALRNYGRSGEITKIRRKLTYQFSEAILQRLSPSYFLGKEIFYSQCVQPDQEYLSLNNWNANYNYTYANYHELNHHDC
Outline: as §1

[12] = target: ELF4 (Homo sapiens, UniProt Q99607 1-663)
Outline: as §1

[13] = target: ETV1 (Homo sapiens, UniProt P50549 1-477)
Outline: as §1

[14] = target: T8, ERF (Homo sapiens, UniProt P50548 1-548)
T8 sequence: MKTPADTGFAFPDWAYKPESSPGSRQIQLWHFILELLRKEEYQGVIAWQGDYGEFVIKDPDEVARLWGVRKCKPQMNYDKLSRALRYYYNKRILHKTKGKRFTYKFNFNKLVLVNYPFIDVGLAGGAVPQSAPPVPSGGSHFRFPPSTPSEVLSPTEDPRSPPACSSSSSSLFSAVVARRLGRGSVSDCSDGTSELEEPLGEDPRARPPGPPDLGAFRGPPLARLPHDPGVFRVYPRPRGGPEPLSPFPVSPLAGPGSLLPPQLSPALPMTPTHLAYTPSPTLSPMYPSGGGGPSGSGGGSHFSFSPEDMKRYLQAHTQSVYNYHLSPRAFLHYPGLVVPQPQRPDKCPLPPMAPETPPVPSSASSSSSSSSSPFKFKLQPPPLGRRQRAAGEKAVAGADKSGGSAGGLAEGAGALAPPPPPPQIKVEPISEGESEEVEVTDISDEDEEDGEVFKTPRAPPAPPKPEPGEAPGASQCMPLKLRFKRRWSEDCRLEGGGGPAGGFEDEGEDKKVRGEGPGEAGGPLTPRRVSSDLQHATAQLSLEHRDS
Outline: as §1

[15] = target: T9, ETV3L (Homo sapiens, UniProt Q6ZN32 1-361)
T9 sequence: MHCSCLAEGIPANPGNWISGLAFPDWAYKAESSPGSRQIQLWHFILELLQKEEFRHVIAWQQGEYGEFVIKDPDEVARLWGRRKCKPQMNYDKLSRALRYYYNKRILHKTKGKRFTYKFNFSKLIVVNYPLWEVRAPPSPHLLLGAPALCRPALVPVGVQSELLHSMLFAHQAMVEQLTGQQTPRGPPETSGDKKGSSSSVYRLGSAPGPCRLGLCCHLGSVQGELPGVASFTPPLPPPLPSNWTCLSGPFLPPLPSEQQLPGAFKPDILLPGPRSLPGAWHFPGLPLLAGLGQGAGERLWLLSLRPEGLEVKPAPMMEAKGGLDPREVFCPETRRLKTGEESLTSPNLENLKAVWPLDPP
Outline: as §1

[16] = target: T10, ETS2 (Homo sapiens, UniProt P15036 1-469)
T10 sequence: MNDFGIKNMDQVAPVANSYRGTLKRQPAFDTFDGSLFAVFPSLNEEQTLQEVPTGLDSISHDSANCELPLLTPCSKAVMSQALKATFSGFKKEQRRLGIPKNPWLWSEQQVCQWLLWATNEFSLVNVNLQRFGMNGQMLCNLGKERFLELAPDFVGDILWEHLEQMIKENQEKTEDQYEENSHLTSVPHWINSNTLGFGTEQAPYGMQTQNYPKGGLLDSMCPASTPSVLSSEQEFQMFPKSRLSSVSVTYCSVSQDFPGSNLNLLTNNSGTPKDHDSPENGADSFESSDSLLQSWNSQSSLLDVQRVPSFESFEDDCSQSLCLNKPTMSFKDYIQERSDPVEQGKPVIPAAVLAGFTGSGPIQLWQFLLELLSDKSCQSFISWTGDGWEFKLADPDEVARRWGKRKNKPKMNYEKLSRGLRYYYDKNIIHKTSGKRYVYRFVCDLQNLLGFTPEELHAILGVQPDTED
Outline: as §1

[17] = target: T11, ELF5 (Homo sapiens, UniProt Q9UKW6-2 1-255)
T11 sequence: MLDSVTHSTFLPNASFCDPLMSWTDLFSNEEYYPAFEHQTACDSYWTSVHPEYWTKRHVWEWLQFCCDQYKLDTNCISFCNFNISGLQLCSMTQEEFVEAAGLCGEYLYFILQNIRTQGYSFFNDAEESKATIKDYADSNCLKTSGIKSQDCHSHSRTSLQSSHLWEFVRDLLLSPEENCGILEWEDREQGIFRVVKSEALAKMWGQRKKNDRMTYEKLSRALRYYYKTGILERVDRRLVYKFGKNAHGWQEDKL
Outline: as §1

[18] = target: T12, ETV3 (Homo sapiens, UniProt P41162-2 1-143)
T12 sequence: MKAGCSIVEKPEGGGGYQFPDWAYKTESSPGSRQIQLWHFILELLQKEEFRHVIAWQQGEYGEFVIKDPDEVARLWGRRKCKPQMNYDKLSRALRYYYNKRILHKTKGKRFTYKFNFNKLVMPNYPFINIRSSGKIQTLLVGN
Outline: as §1

[19] = target: ETV6 (Homo sapiens, UniProt P41212 1-452)
Outline: as §1

[20] = target: T13, ELK1 (Homo sapiens, UniProt P19419 1-428)
T13 sequence: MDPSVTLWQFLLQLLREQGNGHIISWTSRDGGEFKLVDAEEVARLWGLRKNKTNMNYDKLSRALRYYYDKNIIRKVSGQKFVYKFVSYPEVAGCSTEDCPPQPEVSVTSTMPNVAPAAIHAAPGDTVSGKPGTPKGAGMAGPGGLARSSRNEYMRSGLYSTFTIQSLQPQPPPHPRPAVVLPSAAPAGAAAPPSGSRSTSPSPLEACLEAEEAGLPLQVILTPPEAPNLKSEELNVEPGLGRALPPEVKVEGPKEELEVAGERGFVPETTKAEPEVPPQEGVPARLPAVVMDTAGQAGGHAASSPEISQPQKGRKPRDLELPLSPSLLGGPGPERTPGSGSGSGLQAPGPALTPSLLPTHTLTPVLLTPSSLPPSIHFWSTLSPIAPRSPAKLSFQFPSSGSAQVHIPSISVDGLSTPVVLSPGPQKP
Outline: as §1

ELF1, sequence (P32519 whole entry): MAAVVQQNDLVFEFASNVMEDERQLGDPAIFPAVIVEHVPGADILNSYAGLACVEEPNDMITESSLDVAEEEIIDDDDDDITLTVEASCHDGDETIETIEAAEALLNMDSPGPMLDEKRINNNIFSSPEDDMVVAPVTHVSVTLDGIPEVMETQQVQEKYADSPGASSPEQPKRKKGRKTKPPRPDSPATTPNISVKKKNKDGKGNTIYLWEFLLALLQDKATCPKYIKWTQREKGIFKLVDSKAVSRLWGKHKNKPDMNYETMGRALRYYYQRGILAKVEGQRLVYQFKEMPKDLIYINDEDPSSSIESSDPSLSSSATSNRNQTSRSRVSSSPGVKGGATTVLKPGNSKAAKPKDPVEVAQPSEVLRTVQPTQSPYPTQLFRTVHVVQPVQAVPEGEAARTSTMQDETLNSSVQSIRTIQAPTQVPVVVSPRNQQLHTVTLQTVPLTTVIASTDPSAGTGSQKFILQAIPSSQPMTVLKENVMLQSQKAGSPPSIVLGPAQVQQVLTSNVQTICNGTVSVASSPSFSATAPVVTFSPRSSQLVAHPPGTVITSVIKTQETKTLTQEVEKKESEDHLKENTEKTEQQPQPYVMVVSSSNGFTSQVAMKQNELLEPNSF
ETV5, sequence (P41161 whole entry): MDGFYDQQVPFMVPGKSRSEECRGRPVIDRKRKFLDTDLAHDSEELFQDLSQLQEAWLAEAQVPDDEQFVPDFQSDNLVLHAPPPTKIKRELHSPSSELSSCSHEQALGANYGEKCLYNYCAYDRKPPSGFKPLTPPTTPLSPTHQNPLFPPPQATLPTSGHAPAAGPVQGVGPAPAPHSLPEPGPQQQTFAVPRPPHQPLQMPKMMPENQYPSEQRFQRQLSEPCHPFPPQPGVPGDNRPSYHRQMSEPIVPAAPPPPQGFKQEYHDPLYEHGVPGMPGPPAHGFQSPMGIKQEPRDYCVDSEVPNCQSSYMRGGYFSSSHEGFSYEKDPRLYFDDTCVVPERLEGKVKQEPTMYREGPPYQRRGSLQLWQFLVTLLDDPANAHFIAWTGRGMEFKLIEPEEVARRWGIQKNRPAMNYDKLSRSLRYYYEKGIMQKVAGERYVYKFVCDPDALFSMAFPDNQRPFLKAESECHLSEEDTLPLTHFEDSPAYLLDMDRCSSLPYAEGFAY
SPIB, sequence (Q01892 whole entry): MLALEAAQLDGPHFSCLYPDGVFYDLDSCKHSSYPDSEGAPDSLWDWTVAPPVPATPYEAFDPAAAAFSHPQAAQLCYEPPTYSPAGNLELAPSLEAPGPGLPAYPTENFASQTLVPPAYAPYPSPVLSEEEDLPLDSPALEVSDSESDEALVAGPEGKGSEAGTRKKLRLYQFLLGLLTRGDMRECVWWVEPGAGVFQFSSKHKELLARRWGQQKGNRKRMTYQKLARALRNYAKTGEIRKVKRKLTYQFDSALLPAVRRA
ELF4, sequence (Q99607 whole entry): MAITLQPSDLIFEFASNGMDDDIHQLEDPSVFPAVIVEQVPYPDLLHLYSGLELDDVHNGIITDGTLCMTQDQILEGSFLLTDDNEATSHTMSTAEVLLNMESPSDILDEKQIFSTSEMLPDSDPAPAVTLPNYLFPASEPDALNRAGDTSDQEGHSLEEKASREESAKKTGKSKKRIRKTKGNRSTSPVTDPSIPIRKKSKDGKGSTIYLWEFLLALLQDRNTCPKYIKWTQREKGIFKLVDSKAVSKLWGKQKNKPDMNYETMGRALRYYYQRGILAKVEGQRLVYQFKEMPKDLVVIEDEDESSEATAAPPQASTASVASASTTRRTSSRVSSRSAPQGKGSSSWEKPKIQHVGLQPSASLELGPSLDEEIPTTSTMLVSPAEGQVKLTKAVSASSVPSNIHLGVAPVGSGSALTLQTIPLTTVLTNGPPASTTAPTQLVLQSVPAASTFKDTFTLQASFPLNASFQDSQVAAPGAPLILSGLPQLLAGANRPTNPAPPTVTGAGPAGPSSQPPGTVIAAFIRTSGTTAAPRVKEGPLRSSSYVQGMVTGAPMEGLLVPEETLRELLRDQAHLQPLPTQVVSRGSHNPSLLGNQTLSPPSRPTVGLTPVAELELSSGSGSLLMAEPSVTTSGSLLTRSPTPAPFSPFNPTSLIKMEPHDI
ETV1, sequence (P50549 whole entry): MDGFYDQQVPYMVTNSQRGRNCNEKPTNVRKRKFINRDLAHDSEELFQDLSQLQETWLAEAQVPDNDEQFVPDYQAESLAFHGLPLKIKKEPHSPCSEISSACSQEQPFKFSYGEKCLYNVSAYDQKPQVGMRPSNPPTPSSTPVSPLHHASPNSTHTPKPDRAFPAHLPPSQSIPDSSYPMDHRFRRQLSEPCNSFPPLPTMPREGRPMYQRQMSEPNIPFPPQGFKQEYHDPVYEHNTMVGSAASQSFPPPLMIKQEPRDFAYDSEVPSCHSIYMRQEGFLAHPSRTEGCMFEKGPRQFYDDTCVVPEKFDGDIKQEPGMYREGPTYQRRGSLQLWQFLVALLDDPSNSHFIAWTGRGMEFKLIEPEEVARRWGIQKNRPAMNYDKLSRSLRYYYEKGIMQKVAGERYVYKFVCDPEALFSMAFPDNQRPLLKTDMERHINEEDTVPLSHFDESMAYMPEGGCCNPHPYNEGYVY
ETV6, sequence (P41212 whole entry): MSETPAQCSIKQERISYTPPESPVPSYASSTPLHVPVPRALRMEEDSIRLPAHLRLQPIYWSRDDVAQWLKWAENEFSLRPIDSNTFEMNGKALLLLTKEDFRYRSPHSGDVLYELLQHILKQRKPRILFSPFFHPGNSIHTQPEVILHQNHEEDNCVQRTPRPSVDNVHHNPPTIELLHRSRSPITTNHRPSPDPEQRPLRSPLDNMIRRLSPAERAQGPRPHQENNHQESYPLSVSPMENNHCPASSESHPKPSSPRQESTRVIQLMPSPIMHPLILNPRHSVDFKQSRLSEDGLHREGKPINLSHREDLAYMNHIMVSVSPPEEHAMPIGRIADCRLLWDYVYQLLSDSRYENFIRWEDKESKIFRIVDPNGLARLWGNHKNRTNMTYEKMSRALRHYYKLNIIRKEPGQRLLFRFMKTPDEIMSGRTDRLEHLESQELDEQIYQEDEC

Sequence | binding signal [1] | binding signal [2] | binding signal [3] | binding signal [4] | binding signal [5] | binding signal [6] | binding signal [7] | binding signal [8] | binding signal [9] | binding signal [10] | binding signal [11] | binding signal [12] | binding signal [13] | binding signal [14] | binding signal [15] | binding signal [16] | binding signal [17] | binding signal [18] | binding signal [19] | binding signal [20]
GTCCTG | 1.09 fold enrichment (6-mer frequency, TF over GST control) | 1.05 fold enrichment (6-mer frequency, TF over GST control) | 1.17 fold enrichment (6-mer frequency, TF over GST control) | 1.15 fold enrichment (6-mer frequency, TF over GST control) | 1.09 fold enrichment (6-mer frequency, TF over GST control) | 1.16 fold enrichment (6-mer frequency, TF over GST control) | 1.15 fold enrichment (6-mer frequency, TF over GST control) | 1.05 fold enrichment (6-mer frequency, TF over GST control) | 1.1 fold enrichment (6-mer frequency, TF over GST control) | 1.08 fold enrichment (6-mer frequency, TF over GST control) | 1.3 fold enrichment (6-mer frequency, TF over GST control) | 1.09 fold enrichment (6-mer frequency, TF over GST control) | 1.17 fold enrichment (6-mer frequency, TF over GST control) | 1.08 fold enrichment (6-mer frequency, TF over GST control) | 1.19 fold enrichment (6-mer frequency, TF over GST control) | 1.02 fold enrichment (6-mer frequency, TF over GST control) | 1.3 fold enrichment (6-mer frequency, TF over GST control) | 1.2 fold enrichment (6-mer frequency, TF over GST control) | 1.16 fold enrichment (6-mer frequency, TF over GST control) | –
GGTATG | 1.01 fold enrichment (6-mer frequency, TF over GST control) | – | – | 1.01 fold enrichment (6-mer frequency, TF over GST control) | – | – | 1.02 fold enrichment (6-mer frequency, TF over GST control) | – | – | 1.01 fold enrichment (6-mer frequency, TF over GST control) | 1.22 fold enrichment (6-mer frequency, TF over GST control) | – | – | – | – | – | – | 1.02 fold enrichment (6-mer frequency, TF over GST control) | – | 1.03 fold enrichment (6-mer frequency, TF over GST control)

— paper PMC7862700, “An all-to-all approach to the identification of sequence-specific readers for epigenetic DNA modifications on cytosine”
